Compound activity from PubChem.
FBPA Giardia inh = Giardia lamblia aldolase inhibition; A8B2U2; Potency, µM (doses to about 59.6 µM), actives largely listed as inhibitors; AID 2451; 0.71% of 290,000 active; purified Giardia FBPA; also: nearly all actives have a fitted effect of over 55% in size
Target sequence (A8B2U2 whole entry, looked up): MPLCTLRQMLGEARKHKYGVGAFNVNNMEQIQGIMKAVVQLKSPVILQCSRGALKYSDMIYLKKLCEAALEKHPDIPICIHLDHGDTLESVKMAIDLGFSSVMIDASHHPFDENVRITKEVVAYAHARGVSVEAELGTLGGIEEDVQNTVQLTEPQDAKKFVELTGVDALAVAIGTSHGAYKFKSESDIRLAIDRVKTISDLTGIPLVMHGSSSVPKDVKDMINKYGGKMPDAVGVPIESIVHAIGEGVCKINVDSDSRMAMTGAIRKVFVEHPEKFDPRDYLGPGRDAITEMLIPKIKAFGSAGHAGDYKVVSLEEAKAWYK
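Giardia FBPA (40 nM reagent) was preincubated 10 min at RT with compound (up to 57.5 uM final), then substrate plus GAPDH/TPI/NAD/arsenate coupling system with diaphorase/resazurin was added; resorufin fluorescence (525/598 nm) was read after 20 min.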
Pf growth 96h = inhibits malaria parasite growth, 96 h. P. falciparum luciferase reporter growth, 96 h. Potency, µM (doses to about 28.7 µM), hits mostly inhibitors. 6.9% of 320,000 active. AID 504834
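Infected RBCs, 2% Hct / 0.05% parasitemia final; luciferase-reporter P. falciparum; cpd 96 h, 37 C, 5% CO2; luciferase detection reagent; luminescence.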
Pf growth 48h = P. falciparum growth inhibition at 48 hours (one generation); P. falciparum luciferase growth in erythrocytes, 48 h; Potency, µM (series often up to 28.7 µM), hits mostly inhibitors; 5.9% of 310,000 active; AID 504832
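Luciferase-expressing P. falciparum in infected erythrocytes (2% hematocrit, 0.1% parasitemia final) in RPMI 1640/0.5% Albumax were exposed to compound for 48 hours at 37 C, 5% CO2; growth read as luminescence.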
Sm TGR inh = S. mansoni TGR enzyme inhibition. Potency, µM (series often up to 114 µM), most hits filed as inhibitors. 3% of 360,000 active. Q962Y6. purified TGR, DTNB reduction, TNB absorbance 405 nm; also: nearly all actives have a fitted effect of over 60% in size
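Kinetic colorimetric format: TGR-catalysed, NADPH-driven DTNB reduction monitored via TNB absorbance. Enzyme dispensed at 20 nM; compound exposure 15 min at room temperature before reaction start.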
HCMV inh = blocks human cytomegalovirus replication. HFF cells, HCMV-luciferase reporter, 72 h; active compounds read low. 4.5% of 410,000 active. activity change, negative = inhibition, % at 57.5 µM; in the data active = activity change below about -60%; inconclusive = no clear call, values can overlap the other calls; inactive = above about -39%
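Compounds were evaluated in HFFs infected with an HCMV luciferase reporter virus (MOI 1 PFU/cell). Luciferase in lysates collected 72 h post infection served as the replication measure.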
Numbers stand for hits; [ ] = another dose, or the depositor's remark. This is a sample that favours compounds with a hit; in the whole collection about 14% have one here. Unless noted, calls follow the shape of the dose curve; as a rule, active = well fitted curve in the direction sought with a large enough effect; inconclusive = small, poorly fitted or top-dose-only effect, or another doubt; inactive = no such curve, though single readings can be large; an effect the other way counts as inactive or inconclusive.

How did Cc1ccc(-c2[nH]c3cc(C(=O)NCCCn4ccnc4)ccc3c(=O)c2O)cc1 do in these assays?
FBPA Giardia inh: inactive; Pf growth 96h: inconclusive; Pf growth 48h: 13µM; Sm TGR inh: inactive; HCMV inh: inactive

How did Cc1ccc(NC(=O)N2CCCN(Cc3ccc(F)cc3)C2)cc1C do in these assays?
FBPA Giardia inh: inactive; Pf growth 96h: inconclusive; Pf growth 48h: 13.1µM; Sm TGR inh: inactive; HCMV inh: inactive

How did CC(C)(C)NC[C@H](O)CSc1nc(-c2ccc(C(N)=O)s2)cs1 do in these assays?
Pf growth 96h: 10.7µM; Pf growth 48h: inconclusive

Results for COc1ccc(CNc2ncc(-c3ccc(Cl)cc3)n2C)c(OC)c1OC ?
FBPA Giardia inh: inconclusive; Pf growth 96h: 2.94µM; Pf growth 48h: inactive; Sm TGR inh: inactive; HCMV inh: inactive

Results for CC(C)C(NC(=O)C1CC(=O)N(Cc2ccccc2)C1)c1nc2ccccc2[nH]1 (stereo not drawn) ?
HCMV inh: inactive

What do the screens show for `COc1ccc2c(C(=O)CN(C)C3CCCCC3)c[nH]c2c1`?
FBPA Giardia inh: inactive; Pf growth 96h: inactive; Pf growth 48h: inconclusive; Sm TGR inh: 35µM; HCMV inh: inactive

What do the screens show for `COC(=O)c1cc(OC)c(OC)cc1NC(=O)c1cc(C(C)(C)C)oc1C`?
FBPA Giardia inh: inactive; Pf growth 96h: inconclusive; Pf growth 48h: 2.9µM; Sm TGR inh: inactive; HCMV inh: inconclusive

What do the screens show for `CC(C)(C)c1cc(/C=N/NC(=O)Cc2nc3ccccc3[nH]2)cc(C(C)(C)C)c1O`?
FBPA Giardia inh: inactive; Pf growth 96h: inconclusive; Sm TGR inh: inconclusive; HCMV inh: -79

How did CCCCNC(=O)c1nn2c(C(F)(F)F)cc(-c3ccc(OC)cc3)nc2c1Br do in these assays?
FBPA Giardia inh: inactive; Pf growth 96h: inconclusive; Pf growth 48h: inactive; Sm TGR inh: inactive; HCMV inh: inactive

How did CN(CC(=O)Nc1ccccc1Cl)CC(=O)N(C)c1c(N)n(Cc2ccccc2)c(=O)[nH]c1=O do in these assays?
HCMV inh: inactive

Results for Cc1ccc(C(=O)N2c3nc(-c4ccco4)nn3C3(CCCCC3)[C@@H]3CCCC[C@@H]32)cc1 ?
Sm TGR inh: 11µM; HCMV inh: inactive

Results for Cc1cc(-c2ccc(C(C)C)c(S(=O)(=O)Nc3cc(C)on3)c2)on1 ?
FBPA Giardia inh: inconclusive; Pf growth 96h: 13µM; Pf growth 48h: inactive; Sm TGR inh: inactive; HCMV inh: inactive

What do the screens show for `COc1ccc(/C=C2\SC(=O)N(CCC(=O)Nc3ccccc3)C2=O)cc1OC`?
FBPA Giardia inh: inactive; Pf growth 96h: inactive; Pf growth 48h: inactive; Sm TGR inh: inactive; HCMV inh: inactive

How did O=C(c1cc(N2C(=O)C3C4CCC(C4)C3C2=O)ccc1Cl)N1CCN(c2ccccc2F)CC1 (stereo not drawn) do in these assays?
FBPA Giardia inh: inactive; Pf growth 96h: inconclusive; Pf growth 48h: inactive; Sm TGR inh: inactive; HCMV inh: inactive

Results for Cc1cc(C(=O)CCl)c(C)n1CCc1ccc(Cl)cc1 ?
FBPA Giardia inh: inactive; Pf growth 96h: 8.28µM; Pf growth 48h: inconclusive; Sm TGR inh: 7.94µM; HCMV inh: -98.3

How did Oc1ccc(/C=N/N(Cc2ccccc2)c2ccccc2)c(O)c1O do in these assays?
FBPA Giardia inh: inconclusive; Pf growth 96h: inconclusive; Pf growth 48h: inconclusive; Sm TGR inh: inconclusive; HCMV inh: inactive

How did COCC(C)n1c(SCC(=O)Nc2nccs2)nc2ccccc2c1=O (stereo not drawn) do in these assays?
Pf growth 96h: inactive; Pf growth 48h: inactive; Sm TGR inh: inactive; HCMV inh: inactive

How did Cc1nc(NC(=O)C23CC4CC(CC(C4)C2)C3)sc1Cc1ccc2c(c1)OCO2 do in these assays?
FBPA Giardia inh: inactive; Pf growth 96h: 1.65µM; Pf growth 48h: inconclusive; Sm TGR inh: inactive; HCMV inh: inactive

What do the screens show for `CCc1cccc(C)c1NC(=O)CN1C(=O)c2c(c3ccccc3n2C)C1c1ccc(OC)cc1` (stereo not drawn)?
Sm TGR inh: inactive; HCMV inh: inactive

What do the screens show for `CC[C@@H](C)[C@H](CN[C@H](CNC)C(C)C)NC[C@@H](C)c1ccc(CC(C)C)cc1`?
FBPA Giardia inh: inactive; Pf growth 96h: inconclusive; Pf growth 48h: inconclusive; Sm TGR inh: inactive; HCMV inh: -78

How did COC(=O)NC(c1cccc(F)c1)[C@]1(C(C)=O)CCCC1=O (stereo partly drawn) do in these assays?
FBPA Giardia inh: inactive[12.9 µM]

Results for COc1ccc(-n2cnc3c(N)nc(N)nc32)cc1 ?
HCMV inh: inactive

How did COc1ccc(-c2sc3ccc(N4CCOCC4)cc3c2C#CC2(O)CCCCC2)cc1 do in these assays?
HCMV inh: inactive

What do the screens show for `Cc1cccc(C)c1NC(=O)C(c1ccncc1)n1c(=O)c(-c2ccccc2)nc2ccccc21` (stereo not drawn)?
HCMV inh: inactive

Results for CCCN1CCN(C(=S)Nc2ccc([N+](=O)[O-])cc2)CC1 ?
FBPA Giardia inh: inactive; Pf growth 96h: inactive; Pf growth 48h: inactive; Sm TGR inh: inactive; HCMV inh: inactive

What do the screens show for `COc1c(O)cc2oc3cc(O)c(CC=C(C)C)c(O)c3c(=O)c2c1CC=C(C)C`?
FBPA Giardia inh: inactive

What do the screens show for `CC(=O)N(c1ccc(C)cc1)c1nc(C)cc(C)c1C#N`?
FBPA Giardia inh: inactive; Pf growth 96h: inactive; Pf growth 48h: inactive; Sm TGR inh: inactive; HCMV inh: inactive

How did Cc1csc(NC(=O)CN(C)S(=O)(=O)c2cccc3cccnc23)n1 do in these assays?
FBPA Giardia inh: inactive; Pf growth 96h: inactive; Sm TGR inh: inactive; HCMV inh: inactive

Results for Cc1ccc(C(=O)c2oc3ccccc3c2NC(=O)c2cc(-c3cc(C)ccc3O)n[nH]2)cc1 ?
FBPA Giardia inh: inactive; Pf growth 96h: 0.33µM; Pf growth 48h: 0.33µM; Sm TGR inh: inactive; HCMV inh: -63

Results for O=C(NCc1ccc2[nH]c3c(c2c1)CCCC3)c1ccc(S(=O)(=O)N2CCCCC2)cc1 ?
FBPA Giardia inh: inactive; Pf growth 96h: 10µM; Pf growth 48h: inconclusive; Sm TGR inh: inactive; HCMV inh: -78

Results for COC(=O)C[C@@H]1OC[C@H](Cc2ccccc2)N1S(=O)(=O)c1ccc(C)cc1 ?
HCMV inh: inactive

How did CCCCCCCC(=O)Nc1ccc(S(=O)(=O)Nc2nccs2)cc1 do in these assays?
FBPA Giardia inh: inactive; Pf growth 96h: inactive; Pf growth 48h: inactive; Sm TGR inh: inactive; HCMV inh: inactive

Results for C=C(CC1([C@@H](NP(=O)(c2ccccc2)c2ccccc2)[C@H]2C[C@@H]2CCCC)CC1)c1ccccc1 ?
FBPA Giardia inh: inactive; Pf growth 96h: 9.3µM; Pf growth 48h: 5.9µM; Sm TGR inh: inactive; HCMV inh: inactive

How did CCN(CC)c1ccc(/C=N\NC(=O)c2cccc3cc[nH]c23)cc1 do in these assays?
FBPA Giardia inh: inactive; Pf growth 96h: inactive; Pf growth 48h: inactive; Sm TGR inh: inactive; HCMV inh: -63
